The values below come from PubChem BioAssay (NCATS).

The target in assay [1] is Cellular tumor antigen p53 (Homo sapiens) (UniProt P04637). The experiment in a line: Primary qHTS for small molecule compounds that upregulate eGFP-tagged delta133p53alpha (in N-terminal) cells. (AID 2060322). Also: nearly all actives have a fitted effect of over 75% in size. Also: potency is read from the fitted curve at half-maximal effect.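 As to activation: cells pre-induced with doxycycline then dosed without doxycycline; 0% = DMSO vehicle and 100% = reference activator.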 The note with it: NCI-H358 eGFP-delta133p53alpha fluorescence, 24 h; activation: active compounds read high. The method, boiled down:
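NCI-H358 cells pre-induced 24 h with 10 ng/ml doxycycline for eGFP-delta133p53alpha, plated dox-free and exposed 24 h at 37C to titrated compounds. Fixed, Hoechst-stained; gated GFP peak intensity by laser scanning cytometry, normalized to DMSO (0%) and 57.5 uM 5-azacytidine (100%).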
A general note: qHTS replaces the single test concentration by a dilution series.

The target in assay [2] is Aldehyde dehydrogenase, mitochondrial (Homo sapiens) (UniProt P05091). The experiment in a line: qHTS for Inhibitors of the Aldehyde Dehydrogenase Family (ALDH2) Primary screen (AID 2061308).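 Also: plate controls were vehicle for no effect and reference inhibitor for full effect; nearly all actives have a fitted effect of over 55% in size.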 The note with it: ALDH2 enzyme inhibition qHTS, 1536-well; series mostly up to 56 µM.
The target in assay [3] is Retinaldehyde dehydrogenase 3 (Homo sapiens) (UniProt P47895). The experiment in a line: qHTS for Inhibitors of the Aldehyde Dehydrogenase Family (ALDH1A3) Primary screen (AID 2061315).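 Also: plate controls were DMSO vehicle for no effect and reference inhibitor for full effect.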 The note with it: ALDH inhibition qHTS; series mostly up to 56 µM.
A short description of assay [4]: BET inhibitor-based combinations targeting novel dependencies in MECOM-rearranged (r) AML: MV-4-11 cell line (AID 2202233). Also: potency is read from the fitted curve at half-maximal effect; nearly all actives have a fitted effect of over 45% in size. The settings on record: MV-4-11 AML viability, CellTiter-Glo luminescence, 48 h; series mostly up to 46 µM. In outline: (§1)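 Seeding density was 500 cells/well, and drug exposure lasted 48 hr under standard culture conditions. Read-out used CellTiter-Glo reagent with a 15 min room-temperature incubation before luminescence measurement; AUC and Z-AUC summarize the normalized responses.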
(In general: Cellular ATP, detected with luciferase, serves as a proxy for viable cell number.)

The nature of assay [5]: BET inhibitor-based combinations targeting novel dependencies in MECOM-rearranged (r) AML: AML-191 cell line (AID 2202236; also: potency is read from the fitted curve at half-maximal effect; nearly all actives have a fitted effect of over 35% in size). The note with it: AML-191 viability, CellTiter-Glo luminescence, 48 h; series mostly up to 46 µM. The method, boiled down:
(§2)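 Readout: CellTiter-Glo luminescence. Exposure: 48 h, 11 concentrations, 500 cells/well. Metric: AUC and within-line Z-AUC after DMSO/empty-well normalization.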

The nature of assay [6]: BET inhibitor-based combinations targeting novel dependencies in MECOM-rearranged (r) AML: AML-194 cell line (AID 2202237; also: nearly all actives have a fitted effect of over 40% in size; also: potency is read from the fitted curve at half-maximal effect). The note with it: AML-194 (MECOM-r AML) viability, CellTiter-Glo, 48 h; series mostly up to 46 µM. In outline: as §2
Assay [7] can be described thus: BET inhibitor-based combinations targeting novel dependencies in MECOM-rearranged (r) AML: UCSD-AML1 cell line (AID 2202235). Also: potency is read from the fitted curve at half-maximal effect; nearly all actives have a fitted effect of over 40% in size. The settings on record: UCSD-AML1 AML cells viability, CellTiter-Glo, 48 h; series mostly up to 46 µM. The method, boiled down:
as §1

Assay [8] can be described thus: BET inhibitor-based combinations targeting novel dependencies in MECOM-rearranged (r) AML: SET-2 cell line (AID 2202231). Also: potency is read from the fitted curve at half-maximal effect; nearly all actives have a fitted effect of over 35% in size. The settings on record: SET-2 AML cells viability, CellTiter-Glo luminescence, 48 h; viability: active compounds read low, concentration not given here. The method, boiled down: as §2
Assay [9] can be described thus: BET inhibitor-based combinations targeting novel dependencies in MECOM-rearranged (r) AML: OCI-AML3 cell line (AID 2202232). Also: potency is read from the fitted curve at half-maximal effect; nearly all actives have a fitted effect of over 35% in size. The note with it: CellTiter-Glo luminescence, 48 h; Potency: OCI-AML3 viability; series mostly up to 46 µM. In outline: as §2
A short description of assay [10]: BET inhibitor-based combinations targeting novel dependencies in MECOM-rearranged (r) AML: HNT-34 cell line (AID 2202234). Also: potency is read from the fitted curve at half-maximal effect; nearly all actives have a fitted effect of over 35% in size. The note with it: HNT-34 AML viability, CellTiter-Glo luminescence, 48 h; series mostly up to 46 µM. The method, boiled down: as §1
Assay [11] has as its target Retinaldehyde dehydrogenase 3 (Homo sapiens) (UniProt P47895). The experiment in a line: qHTS for Inhibitors of the Aldehyde Dehydrogenase Family (ALDH1A3) Validation screen (AID 2061312). Also: % is scaled to controls: 0 for no effect and ±100 for the full control effect; nearly all actives have a fitted effect of over 45% in size. The note with it: ALDH1A3 enzyme inhibition qHTS validation, fluorescence; series mostly up to 84.7 µM.
Assay [12] has the same target. The experiment in a line: qHTS for Inhibitors of the Aldehyde Dehydrogenase Family (ALDH1A3) Confirmatory screens (AID 2061311). Also: potency is read from the fitted curve at half-maximal effect; nearly all actives have a fitted effect of over 60% in size. The settings on record: ALDH inhibition qHTS; series mostly up to 46 µM.
The target of assay [13] is Retinal dehydrogenase 2 (Homo sapiens) (UniProt O94788). The experiment in a line: qHTS for Inhibitors of the Aldehyde Dehydrogenase Family (ALDH1A2) Confirmation screens (AID 2061314). Also: potency is read from the fitted curve at half-maximal effect; nearly all actives have a fitted effect of over 65% in size. The note with it: ALDH1A2 enzyme inhibition qHTS confirmation; series mostly up to 45.9 µM.

Several values for one entry are separate records, joined by “and”; a condition that tells them apart may be missing. Equal values may be shown once. Records with an inconclusive call do not appear. Activity calls are given as the source filed them. Calls follow the shape of the dose curve; as a rule, active = well fitted curve in the direction sought with a large enough effect; inconclusive = small, poorly fitted or top-dose-only effect, or another doubt; inactive = no such curve, though single readings can be large; an effect the other way counts as inactive or inconclusive.

Cellular tumor antigen p53 (Homo sapiens), sequence (P04637 whole entry, looked up): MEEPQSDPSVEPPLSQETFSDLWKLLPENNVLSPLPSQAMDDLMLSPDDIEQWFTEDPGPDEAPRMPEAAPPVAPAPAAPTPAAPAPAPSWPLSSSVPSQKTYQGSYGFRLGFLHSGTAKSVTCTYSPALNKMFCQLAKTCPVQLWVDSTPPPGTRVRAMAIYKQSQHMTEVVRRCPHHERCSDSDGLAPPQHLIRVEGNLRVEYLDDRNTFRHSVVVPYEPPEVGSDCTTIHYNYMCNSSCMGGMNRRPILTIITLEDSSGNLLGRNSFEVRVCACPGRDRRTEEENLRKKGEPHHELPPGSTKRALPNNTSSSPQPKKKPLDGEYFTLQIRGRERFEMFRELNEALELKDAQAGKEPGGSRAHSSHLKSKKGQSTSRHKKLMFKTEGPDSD

Consider `CC1CCC(C(=O)N(c2cc(C#CC(C)(C)C)sc2C(=O)O)C2CCC(O)CC2)CC1` (centres undefined), for which, in assay [1], the activation was -32.4% (inactive) and -8.93% (inactive). Also, the Potency result in [2], in [3] and in assay [6] was “inactive” in each case. Further, the Potency in assay [4] is 20.9 µM (active); in assay [5], 18.6 µM (active).
With `CCn1c(C(=O)N(C2CC2)C2CC2)cc2c3c(ncn3C)c(Nc3cc(C)n(C)n3)nc21`, in assay [1], the activation is -29.5% (inactive). The Potency result in assay [2] and in [3] was “inactive” each time. Also, the Potency in assay [4] was 2.63 µM (active); in assay [7], 3.32 µM (active).
Turning to `CNC(=O)c1ccccc1Nc1nc(Nc2ccc(N3CCOCC3)cc2OC)ncc1Cl`, the Potency was 3.06 µM (active) and 21.3 µM (active) in assay [1]; 16.6 µM (active) in assay [8]; 0.833 µM (active) in assay [9]; 0.263 µM (active) in assay [4]; 1.32 µM (active) in assay [10]; 2.35 µM (active) in [7]. In assay [2], the Potency result is “inactive”.
For `CCOc1nc2cccc(C(=O)OCc3oc(=O)oc3C)c2n1Cc1ccc(-c2ccccc2-c2noc(O)n2)cc1`, the activation in [1] was 0% (inactive). Further, the Potency result in assay [11] and in assay [3] was “inactive” throughout.
As to `CC1(C)C=CN2C(=O)C3=CCCN3C(=O)[C@@H]2C[C@@]12Nc1ccccc1C2=O`, the activation in assay [1] was -19.8% (inactive). Further, the Potency in assay [12] is 7.83 µM (active).
As to `O=C(Nc1cnc(Cl)nc1)c1ccc(F)c(F)c1`, the activation in assay [1] is 5.25% (inactive). The Potency entry in [11] and in assay [3] was “inactive” throughout.
For `CNC(=O)c1c(F)cccc1Nc1nc(Nc2cc3c(cc2OC)CCN3C(=O)CN(C)C)nc2[nH]ccc12`, the activation in assay [1] was 42.7% (inactive). In addition, the Potency entry in assay [2] was “inactive”. Moreover, the Potency in assay [8] was 8.33 µM (active); in assay [9], 9.34 µM (active); in [4] it was 7.42 µM (active); in assay [10], 6.61 µM (active); in [5], 8.33 µM (active); in assay [6], 7.42 µM (active).
Regarding `CC(C(=O)O)c1ccc2c(c1)[nH]c1ccc(Cl)cc12` (centres undefined), the activation in assay [1] is 8.47% (inactive) and -3.82% (inactive). Further, the Potency in [12] is 15.9 µM (active); in assay [13], 6.34 µM (active). The Potency entry in assay [11] and in assay [3] was “inactive” in each case.
